In all, about 24,000 compounds went through this assay and about 1,200 (5%) were called active. Not shown: some 2% with an inconclusive outcome. These entries were drawn from the full list. Values without a mark were called inactive. How the calls were made is not given here.
Assay: Mycobacterium tuberculosis H37Rv growth inhibition, putative kinase inhibitor library, confirmatory dose response (AID 2842);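 further: bacteria incubated one week before Alamar blue readout; 0% = bacteria only wells and 100% = bacteria with high antibiotic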
Conditions: M. tuberculosis H37Rv growth inhibition; CC50: measured here: Vero cell cytotoxicity; inhibition: active compounds read high
Work on `COc1ccc(OC)c(-c2nnc(NC(=O)C(C)Sc3ccccc3)s2)c1` (stereo not drawn) yielded an inhibition of -0.69%.
Compound `COc1ccc(Nc2nc(N3CCN(c4cccc(Cl)c4)CC3)nc3nccnc23)cc1` has an inhibition of 9.83%.
For `CCN(CC)CCCNc1ncnc2sc3c(c12)CC(C)CC3` (stereo not drawn), the inhibition was 5.59%.
In the case of `COc1cc(C(=O)NC(=S)Nc2cccc3c2C(=O)NC3=O)cc(OC)c1OC`, the inhibition is reported as -8.66%.
Work on `Cn1c(=O)c2c(nc(SCCN3CCOCC3)n2Cc2ccccc2)n(C)c1=O` yielded an inhibition of 0.8%.
With `COc1ccc(C(=O)c2cn(CC(=O)Nc3ccc(F)cc3)c3ccc(F)cc3c2=O)cc1` the inhibition was 9.54%.
For `CC1(C)Cc2c(sc(NC(=O)/C=C/c3ccccc3)c2C#N)C(C)(C)N1`, the inhibition was -4.69%.
Compound `COc1ccc(CC(=O)NCCc2cc3ccc(C)cc3[nH]c2=O)cc1OC` has an inhibition of 11.1%.
In the case of `CC1(C)COc2ccc(NC(=O)Cc3cccs3)cc2NC1=O`, the inhibition is reported as 6.11%.
`CCS(=O)(=O)c1cccc(C(=O)Nc2sc(C)c(C)c2C(=O)NC)c1` showed an inhibition of -4.86%.
In the case of `CCOC(=O)N1CCN(C(=O)COc2cccc3c2CCN(CC)C3=O)CC1`, the inhibition is reported as -2.11%.
In the case of `Cn1c(Cn2c(=O)sc3ccccc32)nnc1SCC(=O)Nc1ccc2c(c1)OCO2`, the inhibition is reported as -4.61%.
In the case of `CC(C)N1CCc2c(sc(NC(=O)c3ccccc3Oc3ccccc3)c2C(N)=O)C1`, the inhibition is reported as 81.6%.
`COC(=O)c1c(NC(=O)c2ccccc2)sc2c1CC(C)(C)NC2(C)C` showed an inhibition of 16.8%.
In the case of `Cc1ccc(NC(=O)CSc2nccn(-c3ccc(F)cc3)c2=O)c(C)c1`, the inhibition is reported as -11.8%.
Compound `CNC(=O)C(=O)c1c[nH]c2ccccc12` has an inhibition of 4.99%.
For `CC1CCCCN1c1ncnc(N)c1[N+](=O)[O-]` (stereo not drawn), the inhibition was 1.66%.
In the case of `CC1(C)Cc2c(sc(NC(=O)c3cccc(F)c3)c2C#N)C(C)(C)N1`, the inhibition is reported as -10.1%.
`Cc1nnc(SCc2ccc([N+](=O)[O-])cc2)n(N)c1=O` gave an inhibition of 1.18%.
For `O=C1/C(=C/c2ccc(Br)cc2)Oc2cc(O)ccc21`, the inhibition was 8.31%.
Work on `COc1ccc(CNc2nc3c(-c4ccc(Cl)cc4)nnn3c3ccccc23)cc1` yielded an inhibition of 4.87%.
For `O=C(Nc1nc2c(cc3c4c(cccc42)CC3)s1)C(c1ccccc1)c1ccccc1`, the inhibition was 10.3%.
In the case of `Cc1cc(OC(=O)C23CC4CC(CC(C4)C2)C3)c([N+](=O)[O-])c(=O)[nH]1`, the inhibition is reported as 2.01%.
Compound `C=CCn1c(N(C)C)nc2c1c(=O)[nH]c(=O)n2C` has an inhibition of -2.63%.
`CCOc1ccccc1NC(=O)c1oc2ccccc2c1NC(=O)COc1ccccc1` gave an inhibition of 10.5%.
For `COc1ccc(Cn2cc(C(=O)c3ccc(Cl)cc3)c(=O)c3cc4c(cc32)OCCO4)cc1`, the inhibition was 14.9%.
Compound `CCOc1ccc(C(=O)Nc2c3c(nn2C(C)(C)C)CS(=O)C3)cc1` (stereo not drawn) has an inhibition of 6.89%.
`CCCC(=O)Nc1nnc(-c2cccc(C)c2)s1` showed an inhibition of 5.77%.
Work on `COC(=O)c1ccc(NC(=O)CSc2nnc(C)c(=O)n2N)cc1` yielded an inhibition of 6.15%.
In the case of `Cc1ccc(NC(=O)CSc2nnc(CCC(=O)O)c(=O)[nH]2)cc1C`, the inhibition is reported as -8.56%.
In the case of `O=c1cnnc(N/N=C/c2ccc(O)cc2O)[nH]1`, the inhibition is reported as 45.3%.
For `O=C1C(=O)N(CCCN2CCOCC2)C(c2cccc(F)c2)/C1=C(\O)c1ccncc1` (stereo not drawn), the inhibition was -3.95%.
In the case of `CCOc1ccc(N2CC(NC(=O)Nc3cccc(C)n3)CC2=O)cc1` (stereo not drawn), the inhibition is reported as 8.06%.
Work on `O=S(=O)(Nc1cc(Sc2ncn[nH]2)c(O)c2ccccc12)c1ccc(F)cc1` yielded an inhibition of -6.45%.
`COc1ccccc1NC(=O)CCCN1C(=O)c2cccc3cccc(c23)C1=O` gave an inhibition of 16.8%.
`COc1ccccc1NC(=O)c1oc2ccccc2c1NC(=O)c1ccc(Cl)c([N+](=O)[O-])c1` showed an inhibition of 3.99%.
Compound `COc1ccc(OCC(=O)N/N=C/c2ccccc2O)cc1` has an inhibition of -13%.
Work on `O=C(/C=C/c1cccs1)Nc1nncs1` yielded an inhibition of -2.33%.
`COc1cccc2c1OC(c1ccncc1)N1N=C(c3cc(C)ccc3O)CC21` (stereo not drawn) showed an inhibition of 0.62%.
Work on `Cc1ccccc1NC(=O)CSc1nnc(Cn2c(=O)sc3ccccc32)n1C` yielded an inhibition of -1.23%.
For `COc1ccc(-n2c(=O)[nH]c3c(C(N)=O)nc(-c4ccncc4)nc32)cc1`, the inhibition was 1.06%.
`CC(C)c1nnc(SCc2c(Cl)ccc(Cl)c2Cl)n1N` gave an inhibition of -13.8%.
Work on `O=C(Nc1ccc2c(c1)OCO2)c1cnc2n(c1=O)CCS2` yielded an inhibition of 0.45%.
In the case of `Cc1nnc(NC(=O)CSc2nc3c(c(=O)n2-c2ccccc2)SCC3)s1`, the inhibition is reported as -2.21%.
Compound `Cc1oc2c(CN3CCN(C)CC3)c(O)ccc2c(=O)c1-c1nc2ccccc2s1` has an inhibition of -15.1%.
Work on `Cc1ccc(CSc2nc3c([nH]2)c(=O)n(C)c(=O)n3C)cc1` yielded an inhibition of 6.64%.
Compound `NC(=O)c1oc2ccccc2c1NC(=O)c1ccc(Cl)s1` has an inhibition of 14.6%.
Compound `Nc1nc(SCC(=O)Nc2ccc(F)cc2F)[nH]c(=O)c1NC(=O)c1ccc(Br)cc1` has an inhibition of -9.37%.
`Cc1cc2nnc(SCC(=O)Nc3ccccc3)n2c2ccccc12` showed an inhibition of 0.4%.
`COc1cccc(NC(=O)Nc2nc3c(s2)C(=O)CC(C)(C)C3)c1` showed an inhibition of 8.4%.
In the case of `CCN(c1ncnc(N)c1[N+](=O)[O-])C1CCCCC1`, the inhibition is reported as 5.41%.
For `COc1ccc(NC(=O)CSc2nnc3ccc(-c4ccncc4)nn23)cc1`, the inhibition was -9.39%.
`O=C(CSc1nnc2[nH]c(=O)ccn12)Nc1ccc([N+](=O)[O-])cc1` gave an inhibition of -13.1%.
For `CN(CCC#N)c1ccc(C=C2C(=O)NC(=S)NC2=O)cc1`, the inhibition was 5.58%.
Work on `COC(=O)C1=C(C)NC(=O)NC1c1ccc(Cl)cc1` (stereo not drawn) yielded an inhibition of 1.95%.
Work on `CC(C)CCSc1nc2c(c(=O)[nH]c(=O)n2C)n1CC(O)COc1ccc(Cl)cc1` (stereo not drawn) yielded an inhibition of 21.4%.
For `COc1cccc(N2CC(C)Cn3c2nc2c3c(=O)[nH]c(=O)n2C)c1` (stereo not drawn), the inhibition was 0.57%.
For `CC1Cc2nc(SCc3ccccn3)n(-c3ccc(F)cc3)c(=O)c2S1` (stereo not drawn), the inhibition was 20%.
